Screens (PubChem)
In the library only some 2% were active in any assay of this set; here they are far more common.
CHT inh: inhibits the human high affinity choline transporter; actives 0.86% (n = 310,000); Q9GZV3; CHT-expressing cells, membrane potential dye, choline response; hits give low values; B-score at 10 µM;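 active = B-score over 3 SD under the library average, and starting fluorescence ratio not unusually high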;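 note: choline stimulus applied at its EC90 after an EC20 pre-addition; B-score computed on integrated fluorescence ratio after choline addition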
CHT allo act: allosteric activators of human choline transporter CHT. Q9GZV3. CHT-expressing cells, membrane potential dye, choline EC20; hits give high values; LV-AA mutant CHT in HEK293 cells. B-score at 10 µM. actives 0.49% (n = 310,000). AID 488977;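 active = initial fluorescence not abnormally high and integrated response B-score, plate-corrected, over 3 SD above library mean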
EP2 modulator: modulators of human EP2 prostaglandin E2 receptor; actives 0.83% (n = 260,000); P43116; induction, % at 25 µM; EP2-expressing cells, cAMP HTRF FRET, PGE2 co-stimulation;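 active = compounds whose cAMP rise, as percent of the full-agonist control response, exceeds 60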;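 note: rat C6 glioma line stably carrying human EP2 under a CMV promoter; the protocol text gives 20 µM as final concentration; 100% = response of wells given 1 µM PGE2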
Target sequence (P43116 whole entry, looked up): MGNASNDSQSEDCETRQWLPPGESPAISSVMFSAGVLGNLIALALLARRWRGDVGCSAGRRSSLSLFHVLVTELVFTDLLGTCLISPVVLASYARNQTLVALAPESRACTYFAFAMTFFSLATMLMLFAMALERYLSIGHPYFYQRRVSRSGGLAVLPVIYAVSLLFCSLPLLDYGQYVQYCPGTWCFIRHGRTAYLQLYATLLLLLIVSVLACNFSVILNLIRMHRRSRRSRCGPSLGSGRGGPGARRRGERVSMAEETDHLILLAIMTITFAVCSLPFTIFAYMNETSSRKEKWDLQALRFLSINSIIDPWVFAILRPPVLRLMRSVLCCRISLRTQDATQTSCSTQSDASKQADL
EP2 antag: blocks the human prostaglandin E2 receptor EP2; actives 0.52% (n = 260,000); C6 glioma cells expressing human EP2, cAMP TR-FRET; cells stimulated with saturating PGE2; inhibition, % at 25 µM;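 active = percent inhibition above 40 after rounding to a whole number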;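 note: rat C6 glioma host cells with rolipram phosphodiesterase inhibitor present; the protocol text gives 20 µM as final concentration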
CHT act confirm: confirmation of human choline transporter (CHT) activators; shares compounds with CHT allo act; CHT-expressing cells, membrane potential dye fluorescence (FDSS); % of choline EC20–EC90 response window; HEK293 expressing CHT LV-AA mutant; choline added at its EC20; AID 504833; activation, % at 10 µM; actives 91% (n = 2,500);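 active = primary screen active, with duplicate mean activation above negative control mean plus 3 SD, cut at about 11% in these data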
HEK293 MP dye: CHT activator counter-screen hit in parental HEK293 cells; shares compounds with CHT allo act; membrane potential dye fluorescence (FDSS); measured after EC20 choline addition; ratio readout change at 10 µM, hits read low; actives 62% (n = 2,500); AID 623908;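 active = duplicate-averaged ratio beyond 3 SD from buffer wells, up or down, though filed actives are nearly all decreases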
Numbers without * were called inactive; i = inactive; x = no result given.

SMILES	CHT inh	CHT allo act	EP2 modulator	EP2 antag	CHT act confirm	HEK293 MP dye
CN(CCOc1ccccc1)CC(=O)Nc1ccc(Cl)c(S(=O)(=O)N(C)C)c1	i	7*	-9	5	5	i
O=C(C1=C(O)C(=O)N(Cc2ccccc2)C1c1cccnc1)c1cccs1 (stereo unspecified)	x	x	-5	8	x	x
CCOC(=O)c1cn2nc(N3CCCC3)ccc2n1	i	i	-34	6	35*	-38*
COc1ccc(Nc2nccc3c2ncn3C)cc1	i	i	x	x	61*	-56*
Cc1ccc(-n2c(C)cc(/C=N/NC(=O)c3ccncc3)c2C)cc1	i	i	-15	15	x	x
CC(C)C(=O)N1CCN(c2ccccc2NC(=O)c2cccc(Cl)c2)CC1	i	6.6*	30	11	18*	i
Cc1cc(NC(=O)c2ccc3c(c2)C(=O)N(Cc2ccccc2)C3=O)no1	i	i	35	14	x	x
COC(=O)[C@@H]1[C@@H](C)N(Cc2ccccc2)C(=O)N[C@H]1c1cccc(C(F)(F)F)c1	i	9.4*	-5	5	-3	i
COC1=C(Nc2ccc(OC)cc2)C(=O)c2ccccc2C1=O	i	6.5*	-27	7	12*	-65*
CCOC(=O)c1nnn2c1nc(N1CCN(C)CC1)c1ccccc12	i	8.6*	3	3	58*	-67*
O=C(CS(=O)CC(=O)Nc1ccc2c(c1)OCCO2)Nc1ccc(Cl)cc1 (stereo unspecified)	x	x	-11	4	x	x
O=C(NCC(c1ccco1)N1CCCCC1)c1cccc(S(=O)(=O)Nc2ccccc2Cl)c1 (stereo unspecified)	i	i	x	x	x	x
O=C(OCC(=O)N(CCc1ccccc1)Cc1ccccc1)c1ccccc1O	i	6.5*	x	x	38*	i
Cc1cc(C)n2nc(-c3cccnc3)nc2n1	i	i	13	14	48*	-51*
Fc1ccc(C(c2nnnn2Cc2ccco2)N2CCN(C3CCCCC3)CC2)cc1 (stereo unspecified)	i	i	9	21	31*	i
CCOC(=O)c1c(NC(=O)CSc2nc3ccccc3o2)sc(C)c1C	i	i	38	5	x	x
O=C(NCc1ccc(Cl)cc1)c1ccc(CNc2c(N3CCOCC3)c(=O)c2=O)cc1	i	i	-21	6	x	x
Cc1nn2cnc3sc4c(c3c2nc1=O)CCCC4	i	6.6*	-19	6	40*	-46*
O/N=C/c1cccc[n+]1CCCCCC[n+]1ccccc1/C=N/O	i	6.4*	x	x	44*	-60*
Cc1cc(Cl)ccc1OC(C)C(=O)NCCCCc1ccccc1 (stereo unspecified)	i	i	-32	4	x	x
CCOC(=O)c1sc2nccc(N(C)C)c2c1N=CN(C)C	i	7.2*	16	12	60*	-52*
CN1CCN(c2nc(-c3cccnc3)nc3ccccc23)CC1	i	7.3*	7	11	42*	-88*
CCOC(=O)c1cc2c(=O)n3ccccc3nc2n(CC2CCCO2)c1=NC(=O)/C=C/c1ccccc1 (stereo unspecified)	i	i	-18	11	15*	i
O=C(NCC(c1ccco1)N1CCCC1)c1cccc(NS(=O)(=O)c2ccc(Br)cc2)c1 (stereo unspecified)	i	i	x	x	x	x
C(=N\n1cnnc1)/c1ccc2ncccc2c1	i	8*	15	8	67*	-80*
SMILES	CHT inh	CHT allo act	EP2 modulator	EP2 antag	CHT act confirm	HEK293 MP dye
CN1C(=O)c2c(sc3c2CC(C)(C)SC3)N2CCN=C12	i	15*	x	21	60*	-55*
C=CCN(C(=O)c1csnn1)C(C(=O)NC(C)(C)CC)c1ccccc1 (stereo unspecified)	x	x	14	8	x	x
CC(=O)[C@@]1(O)CC[C@H]2[C@@H]3C[C@H](C)C4=CC(=O)CC[C@]4(C)[C@H]3CC[C@@]21C	i	i	27	13	x	x
Cc1[nH]c2ccccc2c1-c1nc2ccccc2[nH]c1=O	i	i	x	x	x	x
Cc1ccc(/C=N/NC(=O)c2cc(-c3ccc(C)o3)[nH]n2)cc1	i	i	x	x	x	x
CC1(C)Cc2c(sc3nc(NCCN4CCOCC4)n4ncnc4c23)CO1	i	6.5*	-70	14	62*	-62*
O=S(=O)(NCc1c(Cl)cccc1Oc1ccccc1)c1ccc(F)cc1	i	i	45	4	1	i
Cn1nnc(-c2ccccc2NCc2ccc(OCCO)cc2)n1	x	x	-58	2	x	x
CCCN1C2=NCCN2c2ccccc21	i	6.4*	6	10	41*	-36*
CC(C)CCn1c(NCCN(C)C)nc2c1c(=O)[nH]c(=O)n2C	i	i	16	17	26*	-41*
CC(NC(=O)c1cc2c(=O)n3ccccc3nc2n(CC2CCCO2)c1=N)c1ccccc1 (stereo unspecified)	i	i	x	x	x	x
Cc1ccc(C(=O)C[n+]2cccc3cc(C)ccc32)cc1	i	i	8	9	38*	-35*
COC(=O)C(CCSC)NS(=O)(=O)c1ccc(Cl)cc1 (stereo unspecified)	i	i	24	10	x	x
CCCCN(CC(=O)Nc1c(C)cccc1CC)C(=O)SCC	i	9.1*	26	17	13*	i
CN(C)c1cc[n+](Cc2c(Cl)cccc2Cl)cc1	i	6.8*	-5	0	43*	-46*
CCN1CCN(c2c(Cl)cccc2NC(=O)c2ccc([N+](=O)[O-])cc2)CC1	i	12*	27	8	53*	-67*
Cc1ccc(C)c(NC(=O)CCc2nnc3ccc(N4CCCC4)nn23)c1	i	i	x	x	x	x
CN1CCN(c2nc3ccccn3c(=O)c2C=O)CC1	i	6.3*	x	x	48*	-45*
Cc1ccc2c(c1)S/C(=C/c1ccc[n+](C)c1)N2CCO	i	7*	1	6	34*	-49*
CCCN(C(=O)c1ccco1)c1nnc(-c2ccc(C(C)(C)C)cc2)s1	x	x	-30	15	x	x
CCn1c(=O)oc2cc(S(=O)(=O)N3CCCC(C(N)=O)C3)ccc21 (stereo unspecified)	x	x	-23	4	x	x
CC/C(=C/c1sc2ccc(C)cc2[n+]1CCCS(=O)(=O)[O-])SC	i	6.8*	34	5	48*	i
Cc1cccc(-c2cnn(-c3cccc([N+](=O)[O-])c3)c2N)c1	i	i	-74	3	x	x
Cc1cc(NCCCN2CCOCC2)n2nc(C)c(-c3ccc(F)cc3)c2n1	i	i	-29	16	52*	-65*
COc1ccc(CNC(=O)C(c2cccs2)N(Cc2ccco2)C(=O)Cc2cccs2)cc1 (stereo unspecified)	i	6.6*	50	5	26*	i
CC(C)N(C)C(=O)c1ccc(OC2CCN(CCc3ccccc3)CC2)cc1	i	i	4	6	x	x
